# From PubChem BioAssay
# The list is not random: actives were taken first. Their share in the collection is about 8.8%.
# HTT ATP protect: cytoprotection in Huntington HTT-Q103 PC12 cell model | PC12 HTT-Q103 induced, cytoprotection, ATP luminescence, 40 h | Potency, µM (titrated, usually from 56.4 µM), hits mostly activators | hit rate 0.14% among 230,000 | AID 1471; note: nearly all actives have a fitted effect of over 45% in size
#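 Readout: ATPlite luminescence (ATP level). Model: stable PC12, inducible Htt exon1 Q103-GFP. Inducer: tebufenozide, 100 nM final. Compounds: dose series. No G418 in medium.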
# HTT aggregate: reduces HttQ103-GFP aggregates in PC12 cells. PC12 HttQ103-GFP aggregates, Acumen cytometry, 40 h. Potency, µM (titrated, usually from 46.1 µM), hits mostly inhibitors. hit rate 1.1% among 220,000. AID 1688; note: nearly all actives have a fitted effect of over 60% in size
#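 Aggregate formation scored by laser-scanning cytometer (488 excitation, 500–530 emission) in lysed PC12 cells expressing Q103-GFP after 100 nM tebufenozide induction; library tested in dose series, with ATPLite reagent added in the multiplex.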
# HPGD block: HPGD (human) dehydrogenase inhibition; AID 894; hit rate 4.3% among 150,000; purified HPGD, NADH fluorescence kinetic, PGE2 substrate; Potency, µM, hits mostly inhibitors; P15428; active = well fitted inhibition curve with a large enough effect, not every such curve was filed as active; inconclusive = small, poorly fitted or top-dose-only effect, or another doubt; inactive = no such curve, though single readings can be large or run the other way
# Target sequence (P15428 whole entry, looked up): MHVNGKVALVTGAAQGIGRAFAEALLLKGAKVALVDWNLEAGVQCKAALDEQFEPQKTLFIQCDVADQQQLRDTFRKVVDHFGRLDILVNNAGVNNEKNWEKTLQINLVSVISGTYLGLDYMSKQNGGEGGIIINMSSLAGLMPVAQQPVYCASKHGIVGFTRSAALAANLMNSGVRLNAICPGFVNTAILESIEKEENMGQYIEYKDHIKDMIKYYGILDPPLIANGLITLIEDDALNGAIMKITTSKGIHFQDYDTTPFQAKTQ
#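 20 nM HPGD preincubated 15 min at room temperature with compound in 50 mM Tris-HCl pH 8, 0.01% Tween 20. Started with 1 mM NAD+ and 30 uM prostaglandin E2; NADH fluorescence (360/450 nm) read 5 times over 30-s intervals, last minus first.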
# LMNA splice mod: LMNA splicing modulation; HeLa LMNA splicing GFP/RFP minigene ratio, 48 h; Potency, µM (highest dose often 46.1 µM), actives largely listed as inhibitors; hit rate 0.01% among 200,000; AID 1487; active = well fitted inhibition curve with a large enough effect in the signal ratio, with a control signal flat, not every such curve was filed as active; inconclusive = small, poorly fitted or top-dose-only effect, or effect the other way, or a change in a side signal; the % refers to the signal ratio
#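 Read-out is the ratio of GFP to DsRed2 object intensity, acquired by 488 nm laser-scanning cytometry on HeLa lamin A-EGFP minigene reporter cells. Compound incubation 48 hrs at 37 °C in Opti-MEM with 2% FBS; DMSO 0.5% final.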
# ALDH1A1 block: blocks purified human ALDH1A1 activity. Potency, µM (highest dose often 75.3 µM), usual class: inhibitors. Purified ALDH1A1, NADH fluorescence, propionaldehyde substrate. P00352. hit rate 7.3% among 220,000; active = well fitted inhibition curve with a large enough effect, not every such curve was filed as active; inconclusive = small, poorly fitted or top-dose-only effect, or another doubt; inactive = no such curve, though single readings can be large or run the other way
# A number is an active result; – = inactive; ? = inconclusive; · = not tested or not shown; ! = not active in a repeat; [ ] = remark or other dose. Unless noted, calls come from the whole dose curve; as a rule, active = well fitted curve in the direction sought with a large enough effect; inconclusive = small, poorly fitted or top-dose-only effect, or another doubt; inactive = no such curve, though single readings can be large; an effect the other way counts as inactive or inconclusive.
SMILES,HTT ATP protect,HTT aggregate,HPGD block,LMNA splice mod,ALDH1A1 block
Cc1ccc(-n2[nH]c(=O)c3cccnc32)cc1,–,–,16µM,–,–
CCOc1ccc(-c2nn(CC(=O)NC3CCCC3)c3c2cnc2ccc(F)cc23)cc1,·,·,·,–,·
CN(C)S(=O)(=O)c1cccc(-c2nnc(SCC(=O)NCCCCCC(=O)O)n2-c2ccc(F)cc2)c1,–[10 µM],–,·,·,–
O=C1OC(/C=C/c2ccc(Cl)cc2)=NC/1=C/c1ccco1,–[10 µM],–,–,–,2µM
C/C(=N\Nc1nc(C)cc(C)n1)c1ccc(N2CCOCC2)cc1,–[10 µM],11.2µM,·,–,–
CCOC(=O)C1CCCN(Cc2ccccc2F)C1 (configuration not stated),–[0.074 µM],–,–,–,11µM
CC(=O)Nc1ccc(-c2nnc(SCC(=O)Nc3ccc4c(c3)oc3ccccc34)n2C)cc1,–,–,–,–[0.0737 µM],0.4µM
CC(=O)c1ccc(OCc2ccc(C(=O)c3ccccc3)cc2)cc1,–[10 µM],?,·,·,11µM
Cc1cc(O)c(C(c2ccc(F)cc2)N2CCN(c3ccccc3)CC2)c(=O)n1Cc1ccco1 (configuration not stated),·,·,·,–,·
O=C(CSc1nnc(NC(=O)C2CCC2)s1)NC1CC1,–[10 µM],–,–,–,–
O=C(O)C(S)[C@@H](S)C(=O)O (some centres not stated),?,·,4.5µM,·,3.5µM
CC(C)C1Nc2ccc(C(=O)O)cc2C2C=CCC21 (configuration not stated),–[10 µM],–[9.22 µM],·,·,?
CCCCNC(=O)COC(=O)c1cc(Br)ccc1Cl,–[10 µM],?,?,–,–
Cc1ccc2c(CC(=O)OC(C)C(=O)NCc3ccc4c(c3)OCO4)coc2c1 (configuration not stated),–,–,14µM,–,–
O=C(CCN1CCC(c2ccccc2)C1)c1ccccc1 (configuration not stated),–,–,–,?,1.41µM
Nc1ccc2cc3ccccc3cc2c1,–,·,–,·,2µM
CCOC(=O)C1=C(CSc2nc(C)ccc2C#N)OC(N)=C(C#N)C1c1cccc(OC)c1OC (configuration not stated),–[0.074 µM],?,–,–,28.2µM
COc1cccc(CNC(=O)N2CCc3c(sc4c3CCCC4)C2c2ccc(F)cc2)c1 (configuration not stated),·,·,·,–,·
O=C1CCCCC1C(O)c1ccc(Cl)cc1 (configuration not stated),–[10 µM],–[9.22 µM],·,·,·
COc1ccccc1NC(CC(=O)c1ccccc1)C(=O)OCC(=O)c1ccc(F)cc1 (configuration not stated),–[10 µM],?,–,–,13µM
Cc1ccccc1-n1c(C)cc(/C=N/NC(=O)c2ccncc2)c1C,–,–,–,–,31.6µM
CCCc1cc(C(=O)NNC(=S)Nc2cccc(C)c2)cs1,–[10 µM],–,?,?,10µM
CC(=O)Nc1cccc(-c2nnc(SCC(=O)n3c4c(c5ccccc53)CCCC4)n2C)c1,–,–,–,–,22µM
CCCCn1nnnc1SCC(=O)c1cc(Cl)ccc1OC,–,–,–,–,5µM
COc1ccc2nc(Nc3sc4c(c3C(N)=O)CCCC4)sc2c1,–[10 µM],?,16µM,?,8.9µM
SMILES,HTT ATP protect,HTT aggregate,HPGD block,LMNA splice mod,ALDH1A1 block
Fc1ccc(-c2nn3c(C4COc5ccccc5O4)nnc3s2)cc1 (configuration not stated),–,–,28.2µM,–,31.6µM
CCOC(=O)c1c(N)sc(C)c1-c1ccccc1,–,·,25µM,·,?
Cn1c(-c2ccccc2)cnc1NCc1cc2c(cc1[N+](=O)[O-])OCO2,–[10 µM],–,–,–,13µM
Cc1ccc2c(c1)-c1[nH]c(=S)ncc1CS2,–,–,·,·,–
CC(NC(=O)CSc1nnc(CC(=O)Nc2ccc(Cl)c(Cl)c2)n1C)c1ccccc1 (configuration not stated),–[10 µM],–,28µM,–,?
Nn1c(=O)c2ccccc2n2c(SCc3ccccc3)nnc12,–[0.074 µM],–,–,–,14µM
Cc1ccc(NC(=O)Cn2c(=O)ccc3cc(S(=O)(=O)N4CCCC4)ccc32)cc1N(C)C,·,·,·,–,·
O=C(Nc1ccc(Cl)c([N+](=O)[O-])c1)c1ccc(NCCCN2CCOCC2)c([N+](=O)[O-])c1,–[10 µM],–,–,–,–
O=C(Nc1ccc2c(c1)CCC2)C1CCN(c2c3c(nc4ncnn24)CCC3)CC1,–[10 µM],11µM,?,?,16µM
CCCn1c2ccccc2c2cnn(CC(=O)NCCc3ccc(C)cc3)c(=O)c21,·,·,·,–,·
Cc1cccc(CNc2ncnc3ccc(-c4c(C)noc4C)cc23)c1,–,·,12.6µM,?,–
CC1(C)CC(=O)C(C(c2ccncc2)C2C(=O)CC(C)(C)CC2=O)C(=O)C1,–,–,–,–,–
COc1cccc(-c2cc(C(=O)N3CCc4ccccc4C3)no2)c1,–[10 µM],–,20µM,–,?
O=S(=O)(Cc1ccccc1)c1cnc2ccccc2n1,–,?,25µM,?,?
O=C(Nc1nc2c(s1)CCCC2)c1cccs1,–[10 µM],–,–,–,–
CN(C)CC[C@@H](C(=O)C(C)(C)C)c1ccccn1,–[10 µM],·,–,·,–[13.5 µM]
COCCn1c(SCC(=O)N2CCc3ccccc3C2)nc2ccccc2c1=O,–[1.9 µM],–,–,–,–
COc1ccc(NC(=O)COC(=O)Cc2c[nH]c3ccccc23)cc1OC,–,–,·,–,–
